Results: PubChem BioAssay AID1159580 (chemical genetic matrix, 2015)
Among all 5,500 compounds or so, about 2,000 (36%) were called active. Another 18% or so got no clear call; they are omitted. No stated cut-off is given here; in the data, active means normalized growth mostly below about 0.91 (no sharp cut-off); inconclusive means no clear call, values can overlap the other calls; inactive means mostly above about 0.92. This is one part of the list.

Assay: chemical genetic growth profiling, strain panel (AID 1159580);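 further: tested at 20 µM; growth read once vehicle control cultures reached saturation at 30 °C; 1 = growth at the plate median or of vehicle wells; lower values mean less growth of the strain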
Conditions: S. cerevisiae deletion strains, growth OD
[1] = locus YAL040C, strain CLN3, hits give low values
[2] = locus YCL061C, strain MRC1 (second series), hits give low values
[3] = locus YDR363W, strain ESC2, hits give low values
[4] = locus YER002W, strain NOP16, hits give low values
[5] = locus YMR307W, strain GAS1, hits give low values
[6] = locus YNL175C, strain NOP13, hits give low values
[7] = locus YNL197C, strain WHI3, hits give low values
[8] = locus YNL224C, strain SQS1, hits give low values
[9] = locus YOR083W, strain WHI5 (second series), hits give low values
[10] = locus YPL055C, strain LGE1, hits give low values
[11] = locus YGR229C, strain SMI1, hits give low values
[12] = locus YJR075W, strain HOC1, hits give low values
[13] = locus YNL128W, strain TEP1, hits give low values
[14] = locus YNL153C, strain GIM3, hits give low values
[15] = locus YPL241C, strain CIN2, hits give low values

Row | SMILES | normalized growth [1] | normalized growth [2] | normalized growth [3] | normalized growth [4] | normalized growth [5] | normalized growth [6] | normalized growth [7] | normalized growth [8] | normalized growth [9] | normalized growth [10] | normalized growth (locus YAL013W, strain DEP1, hits give low values) | normalized growth [11] | normalized growth [12] | normalized growth [13] | normalized growth [14] | normalized growth (locus YNL322C, strain KRE1, hits give low values) | normalized growth [15]
1 | C=CCN1C[C@@H](C)N([C@H](c2ccc(C(=O)N(CC)CC)cc2)c2cccc(OC)c2)C[C@@H]1C | 1.04 (inactive) | 1 (inactive) | 0.992 (inactive) | 0.999 (inactive) | 1.03 (inactive) | 0.995 (inactive) | 1.01 (inactive) | 1.02 (inactive) | 1.02 (inactive) | 1.01 (inactive) | – | – | – | – | – | – | –
2 | CP(=O)(O)C1=CCNCC1 | 1 (inactive) | 1 (inactive) | 0.997 (inactive) | 0.997 (inactive) | 1 (inactive) | 1.01 (inactive) | 1.02 (inactive) | 1.01 (inactive) | 0.987 (inactive) | – | 1.03 (inactive) | 1.02 (inactive) | 1.01 (inactive) | 0.996 (inactive) | 0.999 (inactive) | 1.01 (inactive) | 1 (inactive)
3 | O=c1onc2cnc3ccccc3n12 | 0.984 (inactive) | 0.983 (inactive) | 0.893 (inactive) | 1 (inactive) | 0.977 (inactive) | 0.999 (inactive) | 0.989 (inactive) | 0.987 (inactive) | 0.961 (inactive) | 0.801 (active) | – | 0.939 (inactive) | 0.958 (inactive) | 0.967 (inactive) | 0.777 (active) | – | 0.999 (inactive)
